ELG1 DNA repair: blocks ELG1-dependent DNA repair in HEK293T cells | HEK293T ELG1-luciferase reporter, luminescence, 16 h; DNA damage induced by 5-fluorouridine | Potency, µM (series often up to 46.1 µM), for the others: at the highest dose activity change, negative = inhibition, usual class: inhibitors | 2.3% of 330,000 active; further: potency means the concentration at half of the fitted maximal effect; nearly all actives have a fitted effect of over 55% in size
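5-Fluorouridine DNA damage + compound/DMSO, 2,000 cells/well, 16 h, 37 °C/5% CO2. ONE-Glo, 30 min RT, luminescence. Readout = decrease in reporter signal.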
HT1080-NT tox: kills 2HG-producing HT-1080-NT fibrosarcoma cells | HT-1080-NT fibrosarcoma viability, CellTiter-Glo ATP luminescence, 48 h | AID 686970 | 1.6% of 360,000 active | Potency, µM (highest dose often 46.1 µM), for the others: at the top dose activity, negative = less viability, most hits filed as cytotoxic;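 further: NT is the 2HG producing partner of a matched IDH1 knockdown line; potency means the concentration at half of the fitted maximal effect; 0% = DMSO-treated cells and -100% = media-only wells without cells; nearly all actives have a fitted effect of over 55% in size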
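Compounds were tested in concentration-response format on HT-1080-NT cells for 48 hours at 37 degrees C. Cell viability came from CellTiter-Glo luminescence; curves were classified by r2, response magnitude and activity.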
DT40 TDP1 no CPT: qHTS for Inhibitors of human tyrosyl-DNA phosphodiesterase 1 (TDP1): qHTS in cells in absence of CPT; Potency, µM (top dose mostly 46.2 µM), without a hit: top-dose activity change, negative = growth inhibition, actives largely listed as inhibitors; 15% of 420,000 active; DT40 Tdp1-/- hTDP1 cells, no CPT, ATP luminescence, 48 h; further: potency means the concentration at half of the fitted maximal effect; nearly all actives have a fitted effect of over 55% in size
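Growth of hTDP1-complemented DT40 Tdp1-knockout cells is measured by ATP luminescence after at least 48 hr compound exposure at 37 °C, with DMSO substituting for the 20 nM CPT used in the parallel screen.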
IL1B secr inh: inflammasome signaling inhibition, IL-1 beta readout; 4.7% of 360,000 active; THP-1 LPS/ATP IL-1B secretion, AlphaLISA, 16 h; hits give low values; activity change, % at 57.5 µM; in the data active means activity change below about -50%; inconclusive means mostly about -30% to -49%
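THP-1 cells pretreated 1 hr with compounds (up to 57.5 uM final), then stimulated with LPS (250 ng/mL final) plus ATP (1.25 mM final); secreted IL-1B measured by AlphaLISA after 16 hr, decreased signal indicating inhibition.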
DT40 TDP1 CPT: growth inhibition of DT40 Tdp1-/-;hTDP1 cells with camptothecin (screen for TDP1 inhibitors); chicken DT40 Tdp1-/-;hTDP1 cells + 20 nM CPT, ATP luminescence, 48 h; Potency, µM (doses to about 46.2 µM), inactives show at the top dose activity change, negative = growth inhibition, most hits filed as inhibitors; 12% of 420,000 active; AID 686979; further: potency means the concentration at half of the fitted maximal effect; nearly all actives have a fitted effect of over 55% in size
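Chicken DT40 Tdp1-/- cells complemented with human TDP1, 400 cells/well, exposed to compounds plus 20 nM camptothecin for at least 48 h at 37 C; viability read as ATP content by CellTiter-Glo luminescence.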
HT1080 IDH1KD tx: toxicity to HT-1080 IDH1 knockdown cells (counter line). HT-1080 IDH1 knockdown viability, ATP luminescence, 48 h. 2% of 360,000 active. Potency, µM (doses to about 46.1 µM), without a hit: at the highest dose activity, negative = toxicity, usual class: cytotoxic;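 further: potency means the concentration at half of the fitted maximal effect; 0% = DMSO wells and -100% = cell-free medium wells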
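CellTiter-Glo luminescence after 48 h compound exposure at 37 degrees C of IDH1-knockdown HT-1080 cells in 5% FBS RPMI. %Activity scaled between DMSO wells and cell-free media wells, with curves fitted and assigned curve classes.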
The depositor's hits bear a star; i = inactive; u = inconclusive; x = no result shown; [ ] = remark or other dose. In the library only some 19% were active in any assay of this set; here they are far more common. Unless noted, the call rests on the fitted dose curve; in most records, active means well fitted curve in the direction sought with a large enough effect; inconclusive means small, poorly fitted or top-dose-only effect, or another doubt; inactive means no such curve, though single readings can be large; an effect the other way counts as inactive or inconclusive. Unless noted, on the % scale 0 is the no-effect control and ±100 the full control effect.

SMILES	ELG1 DNA repair	HT1080-NT tox	DT40 TDP1 no CPT	IL1B secr inh	DT40 TDP1 CPT	HT1080 IDH1KD tx
C(=C\c1ccccc1)/CN1CCN(c2ncnc3c2oc2ccccc23)CC1	u	u	18µM*	-23	18µM*	u
CC1=C(C(=O)OCc2ccccc2)C(c2ccccc2Br)NC(=O)N1 (stereo not drawn)	u	-23%	u	-72*	-2%	-27%
CCC/C=C/c1ccc(CN2C(C)C(=O)N(Cc3cn(CC4CCCCC4)nn3)CCS2(=O)=O)cc1 (stereo not drawn)	x	-22%	21µM*	30	u	-14%
COc1ccc(C2C(C#N)=C(N)OC3=C2C(=O)CC(C)(C)C3)cc1 (stereo not drawn)	-4%	1%	0%	-1	4%	2%
O=c1oc2ccccc2cc1-c1nc(-c2cccs2)no1	x	x	-24%	x	-27%	x
COc1cccc(N(CC(=O)NCCSCc2ccc(Cl)cc2)S(C)(=O)=O)c1	u	-1%	u	-2	u	-4%
COc1cc(SC#N)ccc1N=Cc1c(C)[nH]n(-c2ccc(Cl)cc2)c1=O	u	-15%	3.7µM*	u	2.6µM*	-9%
Cc1cccc(Cc2c(C)nc3nc(SCC(=O)NCc4ccc(F)cc4)nn3c2C)c1	x	x	23µM*	x	16µM*	x
CCOC(=O)C1CCN(C(=O)Cn2nc(C)n3nc(-c4ccc(OC)cc4)cc3c2=O)CC1	u	2%	21µM*	9	23µM*	0%
O=C(NC1CCCCCC1)C1CCC(CNS(=O)(=O)c2cccc3cccnc23)CC1 (stereo not drawn)	x	x	-18%	x	-26%	x
COc1ccc(C(=O)Nc2cc([N+](=O)[O-])ccc2N2CCN(C)CC2)cc1	-4%	2%	u	-1	11µM*	-17%
CC(=O)N1CCN(c2ccc(NC(=O)c3ccc([N+](=O)[O-])o3)cc2Cl)CC1	18µM*	3.3µM*	0.92µM*	-102*	0.41µM*	6.5µM*
Cc1ccc(-c2nnc(NC(=O)C3=COCCO3)o2)c(C)c1	u	-3%	-19%	-3	-20%	-1%
Cc1ccc(S(=O)(=O)c2cc3c(=O)n4ccccc4nc3n(Cc3ccco3)c2=N)cc1C	-1%	2%	u	-24	u	4%
CCCCCCCCCC[n+]1cccc2cc(Cl)ccc21	x	x	1.3µM*	x	1.3µM*	x
CCOC(=O)c1c(-c2ccc(OC)cc2)csc1/N=C/N(C)C	-9%	-1%	26µM*	i	-18%	-1%
O=C(COC(=O)C1CC1)Nc1nc(-c2ccc(F)c(F)c2)cs1	u	-1%	10µM*	-29	21µM*	-1%
COc1ccccc1NC(=O)C(C)OC(=O)Cc1ccsc1 (stereo not drawn)	15%	15%	5%	15	-4%	16%
O=C(CSc1nc2nn(-c3ccccc3)c(=O)c-2c2n1CCCCC2)c1ccc(OC(F)F)cc1	u	4%	-37%	u	u	1%
Cc1coc(C)c1C(=O)CC1(O)C(=O)N(Cc2ccccc2)c2ccccc21 (stereo not drawn)	x	-8%	23µM*	-16	16µM*	-6%
O=C(CSc1nnc(NC(=O)C2CC2)s1)NCc1ccccc1	8%	8%	-1%	-9	1%	3%
CCOC(=O)/C(Sc1nc(-c2ccccc2)cc(-c2ccccc2)c1C#N)=C(\C)O	-9%	11%	29µM*	-19	-23%	10%
Cc1[nH][nH]c(=O)c1C(c1ccccc1[N+](=O)[O-])C(C#N)C#N (stereo not drawn)	5%	-13%	-28%	-146*	u	-8%
CCCN(CCC)C(=O)CSc1c2c(nc3ccc(Cl)cc13)CCCC2	x	x	u	x	18µM*	x
CCN(CC)S(=O)(=O)c1ccc(C(=O)Nc2nnc(NC(=S)Nc3ccccc3)s2)cc1	u	-25%	23µM*	5	u	u
SMILES	ELG1 DNA repair	HT1080-NT tox	DT40 TDP1 no CPT	IL1B secr inh	DT40 TDP1 CPT	HT1080 IDH1KD tx
CN(C)C(=O)c1ccc(NC(=O)COC(=O)/C=C/c2cccs2)cc1	14%	-6%	7%	-11	5%	-3%
O=C(Nc1ccc(OC(F)F)c(Cl)c1)Nc1ccc2c(c1)OCO2	11%	-24%	16µM*	-79*	u	u
O=C(Nc1ccc(Br)cn1)c1ccc2nccnc2c1	x	-1%	18µM*	24	13µM*	-4%
NCCCn1c(C(=O)c2cc(Cl)c(N)c(Cl)c2)c2ccc([N+](=O)[O-])cc2[n+]1[O-]	u	u	0.52µM*	0	0.65µM*	-21%
O=C(N1CCCCC1)C12CC3CC(C1)CC(C(=O)N1CCCCC1)(C3)C2	1%	10%	23µM*	3	u	2%[9.24 µM]
CN(c1ccccc1)S(=O)(=O)c1cccc(C(=O)NCC(c2cccs2)N2CCOCC2)c1 (stereo not drawn)	x	-3%	16µM*	15	u	0%
C=CCOC(=O)C1=C(C)NC(=O)NC1c1cn(-c2ccccc2)nc1-c1cccs1 (stereo not drawn)	u	u	u	-20	u	10µM*
CCn1c(=O)c(C(=O)Nc2ncccc2O)c(O)c2ccccc21	u	-21%	-2%	10	13%	0%
COc1ccc(S(=O)(=O)N2CCC3(CC2)OCCN3S(=O)(=O)c2ccccc2)cc1OC	u	-12%	-23%	5	u	-16%
O=C(Nc1ccccc1)Nc1ccno1	1%	3%	-23%	7	12%	12%
CN(C(=O)c1oc(=O)c2ccccc2c1-c1ccccc1)c1cccc(Cl)c1	x	x	23µM*	x	18µM*	x
Cc1cccc(CNC(=O)c2c3n(c(C)cc2=O)-c2ccccc2SC(c2sccc2C)C3)n1 (stereo not drawn)	x	x	-13%	x	-5%[9.04 µM]	x
CCCOc1ccc(C(=O)CCN2CCN(C(=O)OCC)CC2)cc1	30%	u	5.2µM*	0	2.3µM*	u
COc1ccc(-c2c(C)[nH]n3c(=O)c(Cc4ccccc4)c(C)nc23)cc1	u	-16%	21µM*	-1	13µM*	u
C[C@H](CO)N1C[C@H](C)[C@@H](CN(C)C(=O)C2CC2)OCc2cnnn2CCCC1=O	x	-2%	6%	0	6%	1%
CCOc1cccc(-c2cc(-c3n[nH]c(=S)n3CC)c3ccccc3n2)c1	-12%	-6%	u	2	-23%	-3%
CCCCc1c(-c2ccccc2F)ncn1CCc1ccccc1OC	x	u	16µM*	-59*	26µM*	u
Cc1nn(CC(C)C)c(Cl)c1C(=O)NCC1CCCO1 (stereo not drawn)	x	10%	-1%	13	-9%	9%
Cc1nc2ccccc2c2c1CC(C)S2 (stereo not drawn)	-5%	-1%	-1%	45	-29%	-3%

Source: PubChem
